Drawing on the supplement of paper PMC13094657, this text covers cell viability and kynurenine production for 33 molecules.

Molecules are shown by their SMILES. ± gives the standard deviation of the averaged measurements.
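Wherever cell viability relative to vehicle unstimulated control is given: viability of the cells left after supernatant collection, read with Deep Blue dye added for 4 h, as absorbance at 570 nm minus 600 nm.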

The test system of the first test is MDA-MB-231. The test is described as follows: cell viability relative to vehicle unstimulated control (fraction); higher = more viable cells. The following applies: pre-treatment time: 18 h then 24 h IFNg/TNF.
With `C[C@@H]1O[C@@H](O[C@H]2[C@H](O[C@H]3CC[C@@]4(C)[C@@H](CC[C@]5(C)[C@@H]4CC=C4[C@@H]6CC(C)(C)CC[C@]6(C(=O)O[C@@H]6O[C@H](CO[C@@H]7O[C@H](CO)[C@@H](O)[C@H](O)[C@H]7O)[C@@H](O)[C@H](O)[C@H]6O)CC[C@]45C)[C@]3(C)CO)OC[C@H](O)[C@@H]2O)[C@H](O)[C@H](O[C@@H]2O[C@H](CO)[C@@H](O[C@@H]3O[C@H](CO)[C@@H](O)[C@H](O)[C@H]3O)[C@H](O)[C@H]2O)[C@H]1O` [Macranthoidin B] (compound dose: 10 uM), the cell viability was 0.9895 ± 0.0011.
Same read-out and setting: then `CCCCC/C=C/C=C/C(=O)O[C@H]1C(C)=C[C@]23C(=O)[C@@H](C=C(CO)[C@@H](O)[C@]12O)[C@H]1[C@@H](C[C@H]3C)C1(C)C` [3-O-(2'E,4'EDecadienoyl)ingenol] (compound dose: 10 uM), with 0.9682 ± 0.0024.
Consider `CC(=O)c1c[nH]c2ccccc12` [3-acetylindol] (compound dose: 10 uM), for which the cell viability was determined as 0.955 ± 0.15.
The same measure, in the same setting: the value for `C[C@H]1[C@H](C)CC[C@]2(C(=O)O)CC[C@]3(C)C(=CC[C@@H]4[C@@]5(C)C[C@@H](O)[C@H](O)[C@@](C)(CO)[C@@H]5CC[C@]43C)[C@H]12` [Asiatic acid] (compound dose: 10 uM) was 1.01 ± 0.018.

For a further test, the system named is MDA-MB-231. The test is described as follows: kynurenine production, fold change vs DMSO IFNg/TNF control; higher = more kynurenine produced (less inhibition). The following applies: pre-treatment time: 18 h then 24 h IFNg/TNF. In short, it runs like this: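 Fold change over cytokine-stimulated vehicle wells on the same plate is the measure used for kynurenine production, averaged across duplicate plates in the first screening round. MDA-MB-231 cells, seeded 24 h beforehand at 7 × 10^4/well in 96-well plates, were pre-treated 18 h with each natural product in 0.1% DMSO and stimulated 24 h at 37°C with IFNγ (1 U/ml) and TNF (6.25 ng/ml). Supernatants were read at 492 nm following trichloroacetic acid and p-dimethylaminobenzaldehyde treatment, against 0–100 μM standards.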
Take `O=C(O)C1=CO[C@@H](O[C@@H]2O[C@H](CO)[C@@H](O)[C@H](O)[C@H]2O)[C@@H]2C(CO)=CC[C@H]12` [Geniposidic acid] (compound dose: 10 uM): the kynurenine production is 0.715 ± 0.065.
On the same count and under the same terms, then `CC(=O)O[C@H]1CC/C(C)=C/CC/C(C)=C/C[C@]2(C(C)C)CC[C@@]1(C)O2` [Incensole Acetate] (compound dose: 10 uM), with 0.941 ± 0.18; and `C[C@@H]1O[C@@H](O[C@H]2[C@H](Oc3cc(O)c4c(c3)O[C@H](c3ccc(O)cc3)CC4=O)O[C@H](CO)[C@@H](O)[C@@H]2O)[C@H](O)[C@H](O)[C@H]1O` [Naringin] (compound dose: 10 uM), with 1.15 ± 0.036; and `CC1=CC[C@@H](C(C)(C)O)CC1` [(-)-α-terpineol] (compound dose: 10 uM), with 0.913 ± 0.057.
The same measure, in the same setting: the value for `CC(C)C1=C[C@H]2[C@@H](CC[C@]2(C)O)[C@](C)(O)CC1` [Alismoxide] (compound dose: 10 uM) was 0.714 ± 0.17; that for `C=C(C)[C@@H]1CC=C(CO)CC1` [Perillyl alcohol] (compound dose: 10 uM) was 0.905 ± 0.13.
Still for that read-out and setting: then `CC1=C[C@H]2[C@@H](CC1)[C@H](C)CC[C@H]2[C@@H](C)C(=O)O` [Dihydroartemisinic acid] (compound dose: 10 uM), with 0.998 ± 0.035.
In the case of `OCC1=C[C@@H](O)[C@]2(O[C@@H]3O[C@H](CO)[C@@H](O)[C@H](O)[C@H]3O[C@@H]3O[C@H](CO)[C@@H](O)[C@H](O)[C@H]3O)C=CO[C@@H](O[C@@H]3O[C@H](CO)[C@@H](O)[C@H](O)[C@H]3O)[C@H]12` [Rehmannioside D] (compound dose: 10 uM), the kynurenine production came out at 0.941 ± 0.072.
Still for that read-out and setting: the value for `C/C=C(\C)C(=O)O[C@H]1[C@H](O)[C@]2(COC(C)=O)[C@@H](O)C[C@]3(C)C(=CC[C@@H]4[C@@]5(C)CC[C@H](O[C@@H]6O[C@H](C(=O)O)[C@@H](O)[C@H](O)[C@H]6O)[C@@](C)(CO)[C@@H]5CC[C@]43C)[C@@H]2CC1(C)C` [Gymnemic acid I] (compound dose: 10 uM) was 1.43 ± 0.11; that for `COc1ccc([C@H]2OC[C@H]3[C@@H]2CO[C@H]3c2ccc(O[C@@H]3O[C@H](CO)[C@@H](O)[C@H](O)[C@H]3O)c(OC)c2)cc1OC` [Phillyrin] (compound dose: 10 uM) was 0.866 ± 0.16.
Still for that read-out and setting: the value for `CC(C)=CC/C=C(\C)[C@H]1CC[C@]2(C)[C@@H]1[C@H](O)C[C@@H]1[C@@]3(C)CC[C@H](O[C@@H]4O[C@H](CO)[C@@H](O)[C@H](O)[C@H]4O[C@@H]4O[C@H](CO)[C@@H](O)[C@H](O)[C@H]4O)C(C)(C)[C@@H]3CC[C@]12C` [Ginsenoside Rg5] (compound dose: 10 uM) was 0.876 ± 0.12.
On the same count and under the same terms, then `C[C@@H]1CC[C@@]2(OC1)O[C@H]1C[C@H]3[C@@H]4CC=C5C[C@@H](O[C@@H]6O[C@H](CO)[C@@H](O)[C@H](O[C@@H]7O[C@H](CO)[C@@H](O)[C@H](O)[C@H]7O)[C@H]6O[C@@H]6O[C@@H](C)[C@H](O)[C@@H](O)[C@H]6O)CC[C@]5(C)[C@H]4CC[C@]3(C)[C@H]1[C@@H]2C` [Gracillin] (compound dose: 10 uM), with 0.202 ± 0.016.
Turning to `CC1(C)CC[C@]2(C(=O)O[C@@H]3O[C@H](CO[C@@H]4O[C@H](CO)[C@@H](O)[C@H](O)[C@H]4O)[C@@H](O)[C@H](O)[C@H]3O)CC[C@]3(C)C(=CC[C@@H]4[C@@]5(C)CC[C@H](O[C@@H]6OC[C@H](O)[C@H](O)[C@H]6O)[C@@](C)(CO)[C@@H]5CC[C@]43C)[C@@H]2C1` [Asperosaponin VI] (compound dose: 10 uM), the kynurenine production worked out at 0.748 ± 0.087.
In the case of `O=C1C[C@@H](O[C@@H]2O[C@H](CO)[C@@H](O)[C@H](O)[C@H]2O)CO1` [Kinsenoside] (compound dose: 10 uM), the kynurenine production stood at 1.01 ± 0.34.
On the same count and under the same terms, the value for `CC(CCC(OC1OC(CO)C(O)C(O)C1OC1OC(CO)C(O)C(O)C1O)C(C)(C)O)C1CCC2(C)C3CC=C4C(CCC(OC5OC(COC6OC(CO)C(O)C(O)C6O)C(O)C(O)C5O)C4(C)C)C3(C)C(O)CC12C` (stereo not drawn) [Mogroside IV] (compound dose: 10 uM) was 1.12 ± 0.23.
As for `C=C(C)[C@@H]1CC[C@]2(C(=O)O)CC[C@]3(C)[C@H](CC[C@@H]4[C@@]5(C)CC[C@H](O[C@@H]6OC[C@H](O)[C@H](O)[C@H]6O[C@@H]6O[C@@H](C)[C@H](O)[C@@H](O)[C@H]6O)[C@@](C)(CO)[C@@H]5CC[C@]43C)[C@@H]12` [Pulchinenoside A] (compound dose: 10 uM), the kynurenine production is 0.878 ± 0.057.
Same read-out and setting: the value for `CSC(=O)OCC1=C[C@H](O)[C@H]2C(C(=O)O)=CO[C@@H](O[C@@H]3O[C@@H](CO)[C@@H](O)[C@@H](O)[C@H]3O)[C@H]12` [Paederosidic acid] (compound dose: 10 uM) was 1.07 ± 0.07; that for `C=C1C[C@@]23CC[C@H]4[C@@](C)(CCC[C@@]4(C)C(=O)O[C@@H]4O[C@H](CO)[C@@H](O)[C@H](O)[C@H]4O)[C@@H]2CC[C@]1(O[C@@H]1O[C@H](CO)[C@@H](O)[C@H](O)[C@H]1O[C@@H]1O[C@H](CO)[C@@H](O)[C@H](O)[C@H]1O)C3` [Stevioside] (compound dose: 10 uM) was 0.959 ± 0.14; that for `C=C1C[C@]23C[C@@]1(O)CC[C@H]2[C@@]12C=C[C@H](O)[C@@](C)(C(=O)O1)[C@H]2[C@@H]3C(=O)O` [Gibberellic acid] (compound dose: 10 uM) was 0.799 ± 0.11.
For the molecule `C[C@H]1O[C@@H](O[C@H]2CC[C@@]3(C)[C@@H](CC[C@]4(C)[C@@H]3C=CC3=C5CC(C)(C)CC[C@]5(CO)[C@@H](O)C[C@]34C)[C@]2(C)CO)[C@H](O[C@@H]2O[C@H](CO)[C@@H](O)[C@H](O)[C@H]2O)[C@@H](O[C@@H]2O[C@H](CO)[C@@H](O)[C@H](O)[C@H]2O)[C@H]1O` [Buddlejasaponin IVb] (compound dose: 10 uM), the kynurenine production was 1.34 ± 0.071.
On the same count and under the same terms, then `CC(C)c1cccc(=O)c(O)c1` [Hinokitiol] (compound dose: 10 uM), with 0.423 ± 0.025.
The same measure, in the same setting: the value for `CC1CCC2(O)C(C)(C)C3CCC2(C)C1C3` (stereo not drawn) [Patchouli alcohol] (compound dose: 10 uM) was 1.04 ± 0.064; that for `CC(=O)OC(CC12C3C(C(C)C)CCC1(C)C1CCC4(CCCC42)N3C1)C(=O)C1(C)COC2(C)CCC1O2` (stereo not drawn) [Daphniphylline] (compound dose: 10 uM) was 0.75 ± 0.079.
Still for that read-out and setting: then `C/C1=C\C(=O)c2c(C)coc2C/C(C)=C/CC1` [Furanodienone] (compound dose: 10 uM), with 0.759 ± 0.13.
With `C[C@H]1[C@@H](O)O[C@@H]2O[C@@]3(C)CC[C@H]4[C@H](C)CC[C@@H]1[C@@]24OO3` [Dihydroartemisinin] (compound dose: 10 uM), the kynurenine production came to 0.688 ± 0.12.
The same measure, in the same setting: the value for `C[C@@H]1CC[C@]2(C(=O)O[C@@H]3O[C@H](CO)[C@@H](O)[C@H](O)[C@H]3O)CC[C@]3(C)C(=CC[C@@H]4[C@@]5(C)C[C@@H](O)[C@H](O)C(C)(C)[C@@H]5CC[C@]43C)[C@@H]2[C@]1(C)O` [Rosamultin] (compound dose: 10 uM) was 1.09 ± 0.26.
Still for that read-out and setting: the value for `CC1(C)C[C@@H](O)[C@]2(C)CC[C@]3(C)C(=CC[C@@H]4[C@@]5(C)CC[C@H](O)[C@](C)(CO)[C@@H]5CC[C@]43C)[C@@H]2C1` [Soyasapogenol B] (compound dose: 10 uM) was 0.744 ± 0.025.
Turning to `CC1(C)CC[C@]2(C(=O)O)CC[C@]3(C)C(=CC[C@@H]4[C@@]5(C)CC[C@H](O[C@@H]6O[C@H](C(=O)O)[C@@H](O)[C@H](O[C@@H]7OC[C@@H](O)[C@H](O)[C@H]7O)[C@H]6O)C(C)(C)[C@@H]5CC[C@]43C)[C@@H]2C1` [Momordin Ic] (compound dose: 10 uM), the kynurenine production turned out to be 0.967 ± 0.2.
Regarding `C[C@@H]1O[C@@H](O[C@H]2[C@H](OC(=O)[C@]34CCC(C)(C)C[C@H]3C3=CC[C@@H]5[C@@]6(C)C[C@H](O)[C@H](O[C@@H]7O[C@H](CO)[C@@H](O)[C@H](O)[C@H]7O)C(CO)(CO)[C@@H]6CC[C@@]5(C)[C@]3(C)C[C@H]4O)OC[C@H](O)[C@@H]2O)[C@H](O)[C@H](O)[C@H]1O[C@@H]1OC[C@@H](O)[C@H](O[C@@H]2OC[C@](O)(CO)[C@H]2O)[C@H]1O` [Platycodin D] (compound dose: 10 uM), the kynurenine production was 0.354 ± 0.065.
